What was measured:
[1] = target: T1, Dual specificity tyrosine-phosphorylation-regulated kinase 2 (Homo sapiens) (UniProt Q92630); details: at 10 µM
T1 sequence (whole entry): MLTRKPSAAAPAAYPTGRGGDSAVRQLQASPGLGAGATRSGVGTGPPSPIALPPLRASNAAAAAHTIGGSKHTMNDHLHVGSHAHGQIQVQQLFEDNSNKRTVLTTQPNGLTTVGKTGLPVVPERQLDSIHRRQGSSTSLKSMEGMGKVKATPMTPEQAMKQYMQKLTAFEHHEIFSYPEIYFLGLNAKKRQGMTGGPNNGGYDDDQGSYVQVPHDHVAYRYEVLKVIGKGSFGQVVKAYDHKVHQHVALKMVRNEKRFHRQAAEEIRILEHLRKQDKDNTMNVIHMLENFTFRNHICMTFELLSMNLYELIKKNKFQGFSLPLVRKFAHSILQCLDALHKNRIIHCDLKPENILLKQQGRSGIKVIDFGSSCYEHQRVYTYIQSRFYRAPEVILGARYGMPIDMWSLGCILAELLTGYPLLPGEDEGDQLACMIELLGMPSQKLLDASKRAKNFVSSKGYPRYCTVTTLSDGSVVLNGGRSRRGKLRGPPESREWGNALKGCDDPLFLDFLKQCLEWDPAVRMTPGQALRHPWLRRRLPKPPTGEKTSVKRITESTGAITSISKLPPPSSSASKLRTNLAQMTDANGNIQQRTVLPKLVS

[2] = target: Ephrin type-A receptor 2 (Homo sapiens) (UniProt P29317); details: at 1 µM
Sequence of Ephrin type-A receptor 2 (Homo sapiens) (P29317 whole entry): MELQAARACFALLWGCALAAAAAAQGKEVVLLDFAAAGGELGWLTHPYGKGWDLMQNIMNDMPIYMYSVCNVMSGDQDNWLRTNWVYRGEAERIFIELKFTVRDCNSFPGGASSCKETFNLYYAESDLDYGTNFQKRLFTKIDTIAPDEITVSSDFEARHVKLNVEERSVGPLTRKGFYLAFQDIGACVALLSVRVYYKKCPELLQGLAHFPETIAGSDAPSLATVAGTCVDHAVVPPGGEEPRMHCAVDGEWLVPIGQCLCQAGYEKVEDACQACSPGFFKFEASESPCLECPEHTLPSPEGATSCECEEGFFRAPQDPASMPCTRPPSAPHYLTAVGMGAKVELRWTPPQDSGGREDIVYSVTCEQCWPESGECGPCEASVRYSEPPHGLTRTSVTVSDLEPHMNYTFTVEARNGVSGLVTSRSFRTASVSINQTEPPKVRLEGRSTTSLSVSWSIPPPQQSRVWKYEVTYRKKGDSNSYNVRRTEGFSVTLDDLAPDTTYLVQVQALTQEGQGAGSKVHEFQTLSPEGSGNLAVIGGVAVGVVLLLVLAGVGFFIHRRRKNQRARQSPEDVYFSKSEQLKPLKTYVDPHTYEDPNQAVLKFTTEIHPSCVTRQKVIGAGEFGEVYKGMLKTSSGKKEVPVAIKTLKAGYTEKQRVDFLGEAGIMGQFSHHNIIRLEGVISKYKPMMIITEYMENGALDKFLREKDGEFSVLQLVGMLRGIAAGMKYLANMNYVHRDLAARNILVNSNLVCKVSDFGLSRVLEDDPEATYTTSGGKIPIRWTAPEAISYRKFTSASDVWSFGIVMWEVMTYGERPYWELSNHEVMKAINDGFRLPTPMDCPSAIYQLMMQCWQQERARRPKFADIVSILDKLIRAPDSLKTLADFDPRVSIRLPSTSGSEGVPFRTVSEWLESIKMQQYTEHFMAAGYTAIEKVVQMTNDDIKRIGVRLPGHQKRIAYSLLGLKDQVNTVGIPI

[3] = target: Ephrin type-A receptor 2 (Homo sapiens) (UniProt P29317); details: at 10 µM
[4] = target: Ephrin type-A receptor 4 (Homo sapiens) (UniProt P54764); details: at 1 µM
Sequence of Ephrin type-A receptor 4 (Homo sapiens) (P54764 whole entry): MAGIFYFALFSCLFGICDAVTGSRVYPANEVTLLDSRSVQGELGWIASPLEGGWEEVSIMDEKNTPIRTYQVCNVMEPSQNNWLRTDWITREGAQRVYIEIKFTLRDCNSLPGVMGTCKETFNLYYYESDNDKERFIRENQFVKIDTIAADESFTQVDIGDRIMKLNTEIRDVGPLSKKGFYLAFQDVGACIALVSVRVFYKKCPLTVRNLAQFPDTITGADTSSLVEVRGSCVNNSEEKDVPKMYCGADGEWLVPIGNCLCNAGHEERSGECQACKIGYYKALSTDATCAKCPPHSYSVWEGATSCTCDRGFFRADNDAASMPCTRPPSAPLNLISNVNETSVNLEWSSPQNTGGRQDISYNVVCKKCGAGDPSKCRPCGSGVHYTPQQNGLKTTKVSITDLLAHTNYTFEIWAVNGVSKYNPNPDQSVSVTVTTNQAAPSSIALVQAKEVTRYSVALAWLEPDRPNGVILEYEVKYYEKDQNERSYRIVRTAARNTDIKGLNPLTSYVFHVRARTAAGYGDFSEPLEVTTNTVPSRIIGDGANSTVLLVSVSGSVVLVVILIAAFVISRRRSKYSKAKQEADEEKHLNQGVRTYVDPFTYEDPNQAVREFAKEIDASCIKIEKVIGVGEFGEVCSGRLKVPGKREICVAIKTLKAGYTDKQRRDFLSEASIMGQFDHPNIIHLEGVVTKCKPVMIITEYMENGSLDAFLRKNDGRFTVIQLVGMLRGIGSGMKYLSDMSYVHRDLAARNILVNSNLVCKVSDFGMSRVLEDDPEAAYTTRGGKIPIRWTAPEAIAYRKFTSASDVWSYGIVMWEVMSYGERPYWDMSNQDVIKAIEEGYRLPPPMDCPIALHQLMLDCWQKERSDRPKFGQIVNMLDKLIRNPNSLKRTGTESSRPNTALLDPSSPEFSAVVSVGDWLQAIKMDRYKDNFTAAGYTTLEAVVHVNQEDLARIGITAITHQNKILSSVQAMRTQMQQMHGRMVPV

[5] = target: Ephrin type-A receptor 4 (Homo sapiens) (UniProt P54764); details: at 10 µM
[6] = target: Ephrin type-A receptor 5 (Homo sapiens) (UniProt P54756); details: at 1 µM
Sequence of Ephrin type-A receptor 5 (Homo sapiens) (P54756 whole entry): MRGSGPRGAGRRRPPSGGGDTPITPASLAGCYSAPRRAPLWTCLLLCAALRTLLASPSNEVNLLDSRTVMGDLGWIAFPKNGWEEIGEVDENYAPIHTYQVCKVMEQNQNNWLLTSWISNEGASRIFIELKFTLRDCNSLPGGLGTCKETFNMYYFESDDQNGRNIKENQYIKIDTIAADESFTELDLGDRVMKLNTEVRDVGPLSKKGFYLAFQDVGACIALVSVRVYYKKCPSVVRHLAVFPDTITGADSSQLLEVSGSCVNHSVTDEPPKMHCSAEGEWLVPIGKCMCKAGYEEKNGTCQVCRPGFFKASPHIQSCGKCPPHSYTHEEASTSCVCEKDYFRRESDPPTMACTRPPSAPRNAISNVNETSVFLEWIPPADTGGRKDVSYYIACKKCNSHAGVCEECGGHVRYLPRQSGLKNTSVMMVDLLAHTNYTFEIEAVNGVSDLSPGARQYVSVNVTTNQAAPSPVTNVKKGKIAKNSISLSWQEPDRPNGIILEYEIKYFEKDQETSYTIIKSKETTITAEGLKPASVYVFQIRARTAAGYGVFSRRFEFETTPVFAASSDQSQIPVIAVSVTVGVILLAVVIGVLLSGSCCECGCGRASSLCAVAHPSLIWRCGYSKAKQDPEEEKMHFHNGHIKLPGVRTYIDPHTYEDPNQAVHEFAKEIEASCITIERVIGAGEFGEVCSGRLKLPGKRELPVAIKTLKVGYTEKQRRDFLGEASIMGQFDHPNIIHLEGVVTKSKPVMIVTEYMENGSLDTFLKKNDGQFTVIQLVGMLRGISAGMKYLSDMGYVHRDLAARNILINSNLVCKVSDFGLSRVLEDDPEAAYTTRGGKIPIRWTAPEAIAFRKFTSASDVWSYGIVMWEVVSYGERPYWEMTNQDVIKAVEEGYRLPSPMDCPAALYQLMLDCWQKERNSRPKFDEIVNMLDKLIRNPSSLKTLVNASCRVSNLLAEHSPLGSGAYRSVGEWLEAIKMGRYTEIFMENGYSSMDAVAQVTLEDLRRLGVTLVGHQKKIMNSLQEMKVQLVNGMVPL

[7] = target: Ephrin type-A receptor 5 (Homo sapiens) (UniProt P54756); details: at 10 µM
[8] = target: Ephrin type-A receptor 7 (Homo sapiens) (UniProt Q15375); details: at 1 µM
Sequence of Ephrin type-A receptor 7 (Homo sapiens) (Q15375 28-998 limits assumed): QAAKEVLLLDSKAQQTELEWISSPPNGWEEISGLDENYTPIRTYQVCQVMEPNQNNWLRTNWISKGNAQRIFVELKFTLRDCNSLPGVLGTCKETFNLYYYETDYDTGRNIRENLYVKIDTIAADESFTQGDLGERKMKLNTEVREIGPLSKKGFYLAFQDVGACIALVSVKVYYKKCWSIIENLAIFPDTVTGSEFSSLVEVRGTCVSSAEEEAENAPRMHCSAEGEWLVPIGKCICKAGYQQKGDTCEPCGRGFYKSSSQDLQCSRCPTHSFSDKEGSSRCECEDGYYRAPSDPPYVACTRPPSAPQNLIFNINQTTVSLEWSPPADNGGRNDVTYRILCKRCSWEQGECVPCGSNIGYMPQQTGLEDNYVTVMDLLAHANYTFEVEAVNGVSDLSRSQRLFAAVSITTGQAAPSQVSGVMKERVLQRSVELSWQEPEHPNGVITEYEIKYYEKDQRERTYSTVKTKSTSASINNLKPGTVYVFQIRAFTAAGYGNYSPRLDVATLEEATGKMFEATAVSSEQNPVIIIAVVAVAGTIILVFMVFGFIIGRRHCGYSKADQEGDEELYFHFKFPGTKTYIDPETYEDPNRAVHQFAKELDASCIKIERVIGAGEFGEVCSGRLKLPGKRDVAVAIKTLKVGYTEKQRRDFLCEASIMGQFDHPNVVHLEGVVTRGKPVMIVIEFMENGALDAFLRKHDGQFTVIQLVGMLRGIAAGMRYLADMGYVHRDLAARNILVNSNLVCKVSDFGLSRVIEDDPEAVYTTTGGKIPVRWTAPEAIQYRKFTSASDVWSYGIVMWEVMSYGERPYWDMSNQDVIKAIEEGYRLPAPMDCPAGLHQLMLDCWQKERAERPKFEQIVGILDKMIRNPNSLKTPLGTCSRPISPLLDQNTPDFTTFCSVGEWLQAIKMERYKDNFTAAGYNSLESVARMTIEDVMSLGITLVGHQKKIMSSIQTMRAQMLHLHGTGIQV

[9] = target: Ephrin type-A receptor 7 (Homo sapiens) (UniProt Q15375); details: at 10 µM
[10] = target: T2, Serine/threonine-protein kinase 17A (Homo sapiens) (UniProt Q9UEE5); details: at 1 µM
T2 sequence (whole entry): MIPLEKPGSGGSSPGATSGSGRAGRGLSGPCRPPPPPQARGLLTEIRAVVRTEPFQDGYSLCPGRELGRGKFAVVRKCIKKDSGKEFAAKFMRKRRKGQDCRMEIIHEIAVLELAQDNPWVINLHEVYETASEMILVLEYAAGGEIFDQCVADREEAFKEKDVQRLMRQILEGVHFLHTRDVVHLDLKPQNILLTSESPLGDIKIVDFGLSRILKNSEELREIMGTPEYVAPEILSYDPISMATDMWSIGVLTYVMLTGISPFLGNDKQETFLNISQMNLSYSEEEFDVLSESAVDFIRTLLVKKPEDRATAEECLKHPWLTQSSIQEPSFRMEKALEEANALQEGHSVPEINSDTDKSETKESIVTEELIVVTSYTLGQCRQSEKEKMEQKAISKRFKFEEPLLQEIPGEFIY

[11] = target: T2, Serine/threonine-protein kinase 17A (Homo sapiens); details: at 10 µM
[12] = target: T1, Dual specificity tyrosine-phosphorylation-regulated kinase 2 (Homo sapiens); details: at 1 µM
[13] = target: T3, Ephrin type-A receptor 1 (Homo sapiens) (UniProt P21709); details: at 1 µM
T3 sequence (whole entry): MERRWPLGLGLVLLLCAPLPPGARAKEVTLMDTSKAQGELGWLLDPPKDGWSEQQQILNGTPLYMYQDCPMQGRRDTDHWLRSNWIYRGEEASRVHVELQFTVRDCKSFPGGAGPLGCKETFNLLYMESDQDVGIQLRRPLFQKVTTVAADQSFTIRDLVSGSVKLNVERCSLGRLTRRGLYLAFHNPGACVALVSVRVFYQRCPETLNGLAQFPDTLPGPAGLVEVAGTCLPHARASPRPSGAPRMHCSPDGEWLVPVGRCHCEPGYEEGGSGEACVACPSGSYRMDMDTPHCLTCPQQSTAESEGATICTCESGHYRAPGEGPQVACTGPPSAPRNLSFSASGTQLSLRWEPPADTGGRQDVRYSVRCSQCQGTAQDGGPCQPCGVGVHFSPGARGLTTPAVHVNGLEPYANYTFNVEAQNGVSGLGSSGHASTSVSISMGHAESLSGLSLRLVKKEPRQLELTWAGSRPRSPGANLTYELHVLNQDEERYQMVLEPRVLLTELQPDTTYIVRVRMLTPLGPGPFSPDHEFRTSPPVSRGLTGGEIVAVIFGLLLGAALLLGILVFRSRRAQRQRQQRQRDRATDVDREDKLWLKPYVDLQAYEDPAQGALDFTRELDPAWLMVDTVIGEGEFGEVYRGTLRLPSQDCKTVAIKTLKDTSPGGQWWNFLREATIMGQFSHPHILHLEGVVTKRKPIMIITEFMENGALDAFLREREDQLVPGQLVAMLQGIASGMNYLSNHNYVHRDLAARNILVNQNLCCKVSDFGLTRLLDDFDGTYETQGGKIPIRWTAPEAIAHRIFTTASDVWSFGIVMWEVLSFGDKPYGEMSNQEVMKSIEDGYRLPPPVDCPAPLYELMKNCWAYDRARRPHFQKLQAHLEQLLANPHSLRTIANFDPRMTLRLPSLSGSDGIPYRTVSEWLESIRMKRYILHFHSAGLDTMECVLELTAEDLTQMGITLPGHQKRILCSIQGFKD

[14] = target: T3, Ephrin type-A receptor 1 (Homo sapiens); details: at 10 µM
[15] = target: T4, Ephrin type-A receptor 3 (Homo sapiens) (UniProt P29320); details: at 1 µM
T4 sequence (whole entry): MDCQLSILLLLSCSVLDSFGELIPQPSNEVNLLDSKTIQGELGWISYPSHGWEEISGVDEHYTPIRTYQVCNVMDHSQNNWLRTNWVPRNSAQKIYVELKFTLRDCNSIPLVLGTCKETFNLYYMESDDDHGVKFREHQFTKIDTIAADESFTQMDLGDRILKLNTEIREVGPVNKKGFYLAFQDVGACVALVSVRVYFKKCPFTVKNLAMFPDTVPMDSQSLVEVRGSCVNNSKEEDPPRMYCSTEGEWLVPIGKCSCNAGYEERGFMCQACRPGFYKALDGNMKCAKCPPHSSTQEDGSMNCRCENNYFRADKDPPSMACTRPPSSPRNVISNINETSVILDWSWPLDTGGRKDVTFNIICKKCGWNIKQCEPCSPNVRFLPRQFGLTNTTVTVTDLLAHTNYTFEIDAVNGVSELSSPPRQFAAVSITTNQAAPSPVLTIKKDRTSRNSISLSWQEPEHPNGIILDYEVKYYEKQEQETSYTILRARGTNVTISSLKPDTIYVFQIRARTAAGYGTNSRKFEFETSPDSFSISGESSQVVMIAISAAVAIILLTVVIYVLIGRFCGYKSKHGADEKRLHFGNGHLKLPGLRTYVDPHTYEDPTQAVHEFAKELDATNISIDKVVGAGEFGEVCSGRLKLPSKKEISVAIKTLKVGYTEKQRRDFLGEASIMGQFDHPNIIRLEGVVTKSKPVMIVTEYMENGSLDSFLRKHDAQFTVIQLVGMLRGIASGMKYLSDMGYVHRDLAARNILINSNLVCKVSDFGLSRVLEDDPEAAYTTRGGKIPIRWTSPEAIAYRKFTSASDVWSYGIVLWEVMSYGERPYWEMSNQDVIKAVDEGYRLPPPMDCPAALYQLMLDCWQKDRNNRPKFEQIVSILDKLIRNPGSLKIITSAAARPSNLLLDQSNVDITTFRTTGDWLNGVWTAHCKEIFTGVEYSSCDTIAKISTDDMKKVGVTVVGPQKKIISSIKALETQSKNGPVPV

[16] = target: T4, Ephrin type-A receptor 3 (Homo sapiens); details: at 10 µM
[17] = target: T5, Ephrin type-A receptor 8 (Homo sapiens) (UniProt P29322); details: at 1 µM
T5 sequence (whole entry): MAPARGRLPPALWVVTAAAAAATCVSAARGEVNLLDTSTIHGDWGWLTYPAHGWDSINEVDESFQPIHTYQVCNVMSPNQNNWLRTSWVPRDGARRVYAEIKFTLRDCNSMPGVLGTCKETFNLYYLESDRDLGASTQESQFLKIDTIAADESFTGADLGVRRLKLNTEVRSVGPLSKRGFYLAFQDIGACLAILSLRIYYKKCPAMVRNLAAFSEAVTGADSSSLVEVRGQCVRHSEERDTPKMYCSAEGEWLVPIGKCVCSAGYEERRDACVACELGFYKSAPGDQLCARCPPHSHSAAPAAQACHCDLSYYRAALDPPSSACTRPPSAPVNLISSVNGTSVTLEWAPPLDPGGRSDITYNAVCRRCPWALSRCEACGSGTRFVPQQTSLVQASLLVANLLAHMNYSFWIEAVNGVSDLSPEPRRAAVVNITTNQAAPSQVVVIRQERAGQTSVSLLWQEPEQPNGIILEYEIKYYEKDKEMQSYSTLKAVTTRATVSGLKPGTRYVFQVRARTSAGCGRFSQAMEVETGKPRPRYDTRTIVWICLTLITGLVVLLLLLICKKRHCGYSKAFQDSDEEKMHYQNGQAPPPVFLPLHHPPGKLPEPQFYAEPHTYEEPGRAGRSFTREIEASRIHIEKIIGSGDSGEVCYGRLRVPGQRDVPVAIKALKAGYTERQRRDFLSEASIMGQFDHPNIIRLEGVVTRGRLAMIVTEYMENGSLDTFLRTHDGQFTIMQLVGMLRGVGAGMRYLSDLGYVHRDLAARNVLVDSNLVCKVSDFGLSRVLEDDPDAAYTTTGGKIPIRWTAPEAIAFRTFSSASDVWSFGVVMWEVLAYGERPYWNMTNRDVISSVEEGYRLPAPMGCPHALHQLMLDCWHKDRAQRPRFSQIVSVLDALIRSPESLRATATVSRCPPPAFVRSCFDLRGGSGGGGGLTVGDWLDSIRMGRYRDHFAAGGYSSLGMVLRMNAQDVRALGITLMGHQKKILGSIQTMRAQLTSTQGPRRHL

[18] = target: T5, Ephrin type-A receptor 8 (Homo sapiens); details: at 10 µM
[19] = target: T6, Ephrin type-B receptor 1 (Homo sapiens) (UniProt P54762); details: at 1 µM
T6 sequence (whole entry): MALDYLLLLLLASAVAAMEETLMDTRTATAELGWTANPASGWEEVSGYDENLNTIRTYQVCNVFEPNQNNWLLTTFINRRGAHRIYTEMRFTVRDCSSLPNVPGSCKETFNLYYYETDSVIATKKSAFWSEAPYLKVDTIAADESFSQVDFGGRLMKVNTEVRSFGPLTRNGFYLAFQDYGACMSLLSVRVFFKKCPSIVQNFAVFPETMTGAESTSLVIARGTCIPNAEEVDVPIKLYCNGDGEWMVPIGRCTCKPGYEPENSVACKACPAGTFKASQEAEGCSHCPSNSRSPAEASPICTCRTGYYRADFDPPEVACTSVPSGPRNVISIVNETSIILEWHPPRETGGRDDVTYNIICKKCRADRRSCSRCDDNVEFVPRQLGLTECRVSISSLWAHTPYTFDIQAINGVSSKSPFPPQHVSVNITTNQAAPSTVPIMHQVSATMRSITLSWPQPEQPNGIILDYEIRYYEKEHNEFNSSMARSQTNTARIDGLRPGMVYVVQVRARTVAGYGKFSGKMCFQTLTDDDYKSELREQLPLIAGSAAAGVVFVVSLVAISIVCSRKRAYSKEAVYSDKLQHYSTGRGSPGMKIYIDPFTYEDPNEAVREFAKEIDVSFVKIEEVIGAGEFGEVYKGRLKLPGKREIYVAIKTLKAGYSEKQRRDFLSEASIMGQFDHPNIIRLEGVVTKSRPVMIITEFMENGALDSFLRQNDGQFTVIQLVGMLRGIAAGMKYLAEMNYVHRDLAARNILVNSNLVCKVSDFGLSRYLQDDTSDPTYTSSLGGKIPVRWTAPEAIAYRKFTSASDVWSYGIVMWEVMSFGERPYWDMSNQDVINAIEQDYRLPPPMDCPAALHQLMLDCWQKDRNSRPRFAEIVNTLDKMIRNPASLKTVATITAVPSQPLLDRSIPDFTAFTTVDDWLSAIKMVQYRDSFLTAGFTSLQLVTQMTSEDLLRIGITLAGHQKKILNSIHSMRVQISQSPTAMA

Structure (SMILES) | residual activity [1] [%] | residual activity [2] [%] | residual activity [3] [%] | residual activity [4] [%] | residual activity [5] [%] | residual activity [6] [%] | residual activity [7] [%] | residual activity [8] [%] | residual activity [9] [%] | residual activity [10] [%] | residual activity [11] [%] | residual activity [12] [%] | residual activity [13] [%] | residual activity [14] [%] | residual activity [15] [%] | residual activity [16] [%] | residual activity [17] [%] | residual activity [18] [%] | residual activity [19] [%]
CCc1nc(-c2ccc(OC)cc2)[nH]c1-c1ccncc1 | 34 | 105 | 105 | 114 | 109 | 116 | 104 | 114 | 100 | – | – | – | – | – | – | – | – | – | –
O=[N+]([O-])/C=C/c1ccc2c(c1)OCO2 | 106 | 106 | 115 | 112 | 100 | 103 | 93 | 95 | 89 | 119 | 63 | 101 | 95 | 102 | 115 | 95 | 100 | 103 | 115
O=C1c2ccccc2-c2nc3nnnn3nc21 | 100 | 107 | 116 | 115 | 102 | 115 | 124 | – | – | 108 | 114 | 101 | 100 | 123 | – | – | – | – | –
CC(C)(C)c1cc(C=C(C#N)C#N)cc(Br)c1O | 101 | 107 | 104 | 113 | – | 107 | 97 | 109 | 102 | 147 | 100 | 107 | 115 | 130 | 122 | 106 | 117 | 99 | 106
COc1ccc2c(c[n+](C)c3c4cc5c(cc4ccc23)OCO5)c1OC | 96 | – | 100 | – | – | – | – | 94 | 79 | – | 77 | – | 94 | – | – | 92 | – | – | 89

Reference: ChEMBL document CHEMBL2218924, “A broad activity screen in support of a chemogenomic map for kinase signalling research and drug discovery” (Biochem J, 2013)
